The source of these data is PubChem BioAssay AID2012 (Sanford-Burnham Center for Chemical Genomics, 2009).

Hit rate of the full screen: of about 290,000 compounds, about 2,700 (0.93%) were called active. How the calls were made is not given here. Only a selection was taken, and actives are over-represented in it overall.

In this assay the target is Eukaryotic translation initiation factor 4H (Homo sapiens) (UniProt Q15056). The experiment in a line: eIF4H binding inhibition – biochemical, uHTS, fluorescence polarization, translation initiation inhibitor project, primary screen (AID 2012).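 Further: calls also rest on retests at 20 µM and on dose response follow-up.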 The note with it: eIF4H fluorescence polarization binding assay, stronger effect = higher value. For orientation: Fluorescence polarisation rises when a labelled molecule tumbles more slowly, as on binding a larger partner.

By inhibition is commonly meant the relative decrease from the control value, in per cent. As for `Cc1ccc(-c2nn(-c3ccccc3)cc2/C=C2\SC(=S)N(CCCCCC(=O)O)C2=O)o1`, the inhibition by setting is: (at 35 µM) 78.9% (active); (confirmation average, at 20 µM) 68.5%.
For the compound `CC(=O)Oc1ccc(-c2cccc(C(=O)N3CCCCC3)c2)cc1`, the inhibition (at 35 µM) is 5.5% (inactive).
Same read-out and setting: the value for `COc1ccc(Cl)cc1CSc1ncn[nH]1` was -9.7% (inactive).
The same measure, in the same setting: the same measure for `CSc1ncc(C(=O)NCCCc2ccccc2)c(C)n1`: -7.3% (inactive); for `CN1CCN(C(=O)c2ccc(NS(=O)(=O)c3ccccc3)cc2)CC1`: -6.4% (inactive).
The same measure, in the same setting: the value for `Cc1ccccc1C(=O)N1CCC(C(=O)Oc2ccc(C#N)cc2)CC1` was -15.9% (inactive).
As for `COc1cccc(C2Nc3cccc4cccc(c34)N2)c1`, the inhibition (at 35 µM) is 59.9% (active) and the inhibition (confirmation average, at 20 µM) was 98.5%.
On to `O=C(CCc1ccccc1)NNC(=O)COc1ccc(Cl)cc1`, for which the inhibition (at 35 µM) was 0.4% (inactive).
Consider `CC(CC(=O)N1CCN(S(=O)(=O)c2ccccc2)CC1)n1cncn1` (stereo not given), for which the inhibition (at 35 µM) is -2.7% (inactive).
On to `Cc1cc(C(=O)COC(=O)C2CC2)c(C)n1-c1ccc(F)cc1`, for which the inhibition runs as follows: (at 35 µM) 4.9% (active); (confirmation average, at 20 µM) 52.5%.
For `O=C(c1ccc(Br)o1)N(c1ccccn1)C1CCCCC1`, the inhibition reads like this: (at 35 µM) 55.5% (active); (confirmation average, at 20 µM) 99.6%.
For `O=C(CCCN1C(=O)/C(=C\c2ccco2)SC1=S)Nc1cccc2ccccc12`, the inhibition is, setting by setting: (at 35 µM) 91.9% (inactive); (confirmation average, at 20 µM) -11.3%.
Turning to `CC(Oc1ccccc1)C(=O)Nc1c2c(nn1-c1ccccc1)CS(=O)C2` (stereo not given), under “at 35 µM”, the inhibition was -8.2% (inactive).
Same read-out and setting: the same measure for `CCN1C(=O)/C(=c2\s/c(=C3\Sc4ccccc4N3C)c(=O)n2C)N(C)C1=S`: -3% (inactive).
Same read-out and setting: the same measure for `CCCCSCCCNC(=O)C1CCC(CNS(=O)(=O)c2ccc(NC(C)=O)cc2)CC1` (stereo not given): 2.4% (inactive).
In the case of `O=C(c1ccc(CS(=O)(=O)c2ccccc2)o1)N1CCN(c2ccccc2)CC1`, the inhibition (at 35 µM) is 93.4% (active) and the inhibition (confirmation average, at 20 µM) was found to be 73.1%.
On to `CN1/C(=C\C(=O)c2oc3ccccc3c2N)C(C)(C)c2ccccc21`, for which the inhibition (at 35 µM) was -2.5% (inactive).
The same measure, in the same setting: the same measure for `CCn1cc(C(=O)NCCC(=O)NCCO)c(=O)c2cc3c(cc21)OCO3`: 13.7% (inactive).
On the same count and under the same terms, the same measure for `CCOC(=O)N1CCN(C(=O)COc2ccc(Br)cc2)CC1`: 5.2% (inactive); for `O=C(CCN1C(=O)[C@@H]2Cc3ccccc3CN2C1=O)NCCc1ccccc1`: 80.7% (active).
On the same count and under the same terms, the value for `COc1ccc(CCNC(=O)CN(C)S(=O)(=O)c2ccc3nc(C)sc3c2)cc1OC` was -3% (inactive); that for `O=C(Cc1ccccc1)n1nc(-c2ccccc2)nc1NCc1ccco1` was -6.8% (inactive).
As for `Cc1c(-c2ccccc2)cn2c1-c1ccc(C)n1CC2`, for the setting “at 35 µM”, the inhibition is 90.6% (active).
Same read-out and setting: the same measure for `COc1ccc(C(=O)OCC(=O)NCC2CCCCC2)cc1S(=O)(=O)N1CCCc2ccccc21`: -7.1% (inactive).
`Cc1ccc(NC(=O)CSc2nn3c(=O)c(C)nnc3s2)cc1Cl`: the inhibition (at 35 µM) is -27.5% (inactive).
Turning to `O=C(NCCS(=O)(=O)c1ccc(Br)cc1)c1ccccc1Cl`, the inhibition (at 35 µM) was -7.2% (inactive).
Consider `CC(Sc1nc(-c2ccccc2)cc(C(F)(F)F)n1)C(=O)Nc1ccc2c(c1)OCO2` (stereo not given), for which the inhibition (at 35 µM) is 4.8% (inactive).
On the same count and under the same terms, the same measure for `Cc1ccc(CS(=O)(=O)CCC(=O)NCc2ccc(F)cc2)cc1`: -4.5% (inactive).
In the case of `CC1CCC2(CC1)NC(=O)N(CC(=O)c1ccc3c(c1)OCO3)C2=O` (stereo not given), the inhibition (at 35 µM) was -5.1% (inactive).
On to `O=C(/C=C/c1ccco1)Nc1ccc(Oc2ccccc2)cc1`, for which, for the setting “at 35 µM”, the inhibition was 2.4% (inactive).
On the same count and under the same terms, the same measure for `C=CCN1C(=O)C2(OCCCO2)c2cccc(Cl)c21`: 0.1% (inactive); for `Cc1ccnc(NC(=O)CCNS(=O)(=O)c2ccc(C)c(C)c2)c1`: -10.9% (inactive).
Take `CN1CCCC(OC(=O)COc2ccc(Br)cc2)C1` (stereo not given): the inhibition is, setting by setting: (at 35 µM) 99.9% (active); (confirmation average, at 20 µM) 84.2%.
With `COc1ccccc1C(=O)N(Cc1ccc(C)o1)C1CCS(=O)(=O)C1` (stereo not given), the inhibition (at 35 µM) is -6.1% (inactive).
With `CN(CCC1CCOCC1)C(=O)CC1C(=O)NCCN1Cc1cccc(F)c1` (stereo not given), the inhibition (at 35 µM) was -3.2% (inactive).
For `CCOC(=O)CSc1nc(N2CCOCC2)c2c(c1C#N)CC(C(C)C)OC2` (stereo not given), the inhibition (at 35 µM) is -6.3% (inactive).
On the same count and under the same terms, the same measure for `O=C(CN1C(=O)C2C3C=CC(C3)C2C1=O)NCCc1ccccc1Cl` (stereo not given): -10.5% (inactive); for `Cc1cc(C)nc(S/C=C/C(=O)c2ccccc2)n1`: -7.4% (inactive); for `CNC(=O)c1sc(Nc2ccc(OCc3ccccc3)cc2)nc1C`: 8% (inactive).
On the same count and under the same terms, the same measure for `COc1ccc(C(=O)C2CCCN(C(=O)c3ccc(OC)o3)C2)c(C)c1` (stereo not given): -2.6% (inactive); for `COc1ccc(-c2nn(-c3ccccc3)cc2/C=C2/SC(=S)N(CCCC(=O)O)C2=O)c(C)c1`: 15.2% (inactive).
Still for that read-out and setting: the value for `COCc1c(C(=O)N/N=C(\C)c2ccncc2)nnn1-c1nonc1N` was 1.9% (inactive).
Turning to `Cc1cc(C)c2c3c(sc2n1)C(c1ccccc1)C(C#N)=C(N)O3` (stereo not given), the inhibition is 1% (inactive) (at 35 µM) and 28.6% (confirmation average, at 20 µM).
`O=C(c1cc(S(=O)(=O)N2CCOCC2)ccc1Cl)N1CCOCC1`: the inhibition (at 35 µM) is -2.4% (inactive).
Same read-out and setting: the value for `CCc1cccc(C)c1NC(=O)CSc1nnc(-c2ccco2)n1N` was 6.1% (inactive); that for `CN1/C(=c2/s/c(=C3/C(=O)N(c4ccccc4)NC3=Nc3ccccc3)n(C)c2=O)C(C)(C)c2ccccc21` was 75.5% (active).
As to `O=S(=O)(c1ccc(Cl)cc1)c1nc(-c2ccccc2F)oc1NCCN1CCOCC1`, the inhibition (at 35 µM) is -7.4% (inactive).
The same measure, in the same setting: the value for `COc1cccc(NC(=O)C2CCCN(c3ncnc4c3nc3n4CCCCC3)C2)c1` (stereo not given) was 2.9% (inactive); that for `O=C1N/C(=C/c2cccn2-c2ccccc2)C(=O)N1c1cccc(Cl)c1` was 2.6% (inactive).
Same read-out and setting: the same measure for `Cc1ccc2sc(N(CCN(C)C)C(=O)/C=C/c3cccs3)nc2c1C`: -10.2% (inactive).
As for `CC1CN(C(=O)c2ccccc2NS(=O)(=O)c2cccc([N+](=O)[O-])c2)CC(C)O1` (stereo not given), the inhibition was -0.3% (active) (at 35 µM) and 95.9% (confirmation average, at 20 µM).
